Hits are enriched below; roughly 3% of the tested compounds scored in any of these assays.
LmPK inhibitor: qHTS Assay for Inhibitors of Leishmania Mexicana Pyruvate Kinase (LmPK) | purified LmPK, Kinase-Glo ATP luminescence, 1 h | Potency, µM (titrated, usually from 57.5 µM), for inactives: top-dose activity change, negative = inhibition, actives largely listed as inhibitors | actives 0.37% (n = 290,000) | Q27686 | AID 1721, 2009
Target sequence (Q27686 whole entry, looked up): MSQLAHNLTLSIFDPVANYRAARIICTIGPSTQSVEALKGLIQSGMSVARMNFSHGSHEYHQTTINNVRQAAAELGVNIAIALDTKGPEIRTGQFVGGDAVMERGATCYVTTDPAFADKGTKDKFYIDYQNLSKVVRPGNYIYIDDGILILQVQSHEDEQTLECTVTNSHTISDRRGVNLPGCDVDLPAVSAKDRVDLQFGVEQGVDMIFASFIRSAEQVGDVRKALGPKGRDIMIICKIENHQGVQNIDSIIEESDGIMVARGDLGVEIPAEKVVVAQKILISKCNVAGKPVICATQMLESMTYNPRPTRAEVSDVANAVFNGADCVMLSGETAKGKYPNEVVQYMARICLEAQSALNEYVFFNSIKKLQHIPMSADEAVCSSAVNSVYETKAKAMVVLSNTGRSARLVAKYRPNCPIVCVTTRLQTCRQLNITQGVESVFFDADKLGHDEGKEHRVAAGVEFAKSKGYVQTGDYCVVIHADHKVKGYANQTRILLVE
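Purified LmPK (0.1 nM) with 0.5 mM PEP and 0.1 mM ADP in imidazole buffer pH 7.2 with MgCl2/KCl, 1 h at room temperature. ATP formed was read by luciferase luminescence and normalized to no-enzyme and uninhibited controls.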
RE007 growth inh: qHTS Assay for Inhibitors of the HIV-1 protein Vpr; Potency, µM (series often up to 92.2 µM), for inactives: top-dose activity change, negative = less growth, actives largely listed as inhibitors; S. pombe RE007 Vpr strain, BacTiter-Glo ATP luminescence, 24 h; actives 0.21% (n = 360,000); active = well fitted falling curve with a large enough effect; inconclusive = small, poorly fitted or top-dose-only effect; inactive = no such curve, though single readings can be large or run the other way; note: nearly all actives have a fitted effect of over 50% in size
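Fission yeast RE007 carrying one integrated HIV-1 vpr copy, seeded at OD 0.01 in PMG+AL medium with 23 nL pinned compound. Grown 24 h at 30 degrees; viability read by BacTiter-Glo luminescence after 5 min.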
Tb PYK inh: qHTS of Trypanosoma Brucei Inhibitors; TbPYK enzyme, Kinase-Glo Plus ATP luminescence, 45 min; Potency, µM (highest dose often 76.8 µM), inactives show at the top dose activity, negative = inhibition, hits mostly inhibitors; actives 0.12% (n = 410,000); note: nearly all actives have a fitted effect of over 50% in size
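T. brucei PYK with substrate was exposed to pin-transferred compounds across a concentration series, then started with 130 uM ADP (final). After 45 min at room temperature, Kinase-Glo Plus luminescence was read, normalized and curve-fitted.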
Sm TGR inh: qHTS Assay for the Inhibitors of Schistosoma Mansoni Peroxiredoxins; Schistosoma mansoni thioredoxin glutathione reductase (TGR), Q962Y6; Potency, µM (series often up to 114 µM), for inactives: at the top dose activity change, negative = inhibition, most hits filed as inhibitors; purified TGR, DTNB reduction, TNB absorbance 405 nm; actives 3% (n = 360,000); note: nearly all actives have a fitted effect of over 60% in size
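TGR 20 nM + NADPH 100 uM (dispensed conc.), cpd preinc 15 min RT; start with NADPH (500 uM addition) then DTNB (15 mM addition). Kinetic TNB absorbance, 405 nm filter. Four-parameter Hill fit across titration.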
* marks the source's active call; other numbers are inactive results; ? = inconclusive; . = no result shown; [ ] = another dose, or the depositor's remark. Unless noted, calls come from the whole dose curve; as a rule, active = well fitted curve in the direction sought with a large enough effect; inconclusive = small, poorly fitted or top-dose-only effect, or another doubt; inactive = no such curve, though single readings can be large; an effect the other way counts as inactive or inconclusive. % is set by controls: 0 for no effect and ±100 for the full control effect; potency is the fitted concentration of half-maximal effect.

SMILES	LmPK inhibitor	RE007 growth inh	Tb PYK inh	Sm TGR inh
CCCCn1c(-c2c(Cl)c(C)nn2C)n[nH]c1=S	-26%	16%	10µM*	1%
Cc1ccc(N)c(C)c1	.	11%	1%	-2%
COCCCNC(=O)c1oc2c(c1C)-c1nn(Cc3cccc(Cl)c3)cc1CC2	.	.	-4%	-7%
CN1CCN(C(c2ccc(C(F)(F)F)cc2)c2ccc3cccnc3c2O)CC1 (configuration not stated)	0%	-9%	38%	0.32µM*
NC(=O)OC[C@H](O)COc1ccc(Cl)cc1	.	.	0%[33.2 µM]	.
CC(=O)c1c(C(=O)O)[nH]c(C(=O)O)c1C	-4%	4%	-5%	10µM*
c1coc(-c2cnc3ccccc3n2)c1	.	-22%	-2%	.
O=C1CCCc2c1cc(C(=O)NC1CCSC1=O)c(=O)n2-c1ccccc1 (configuration not stated)	-9%	11%	-8%	35µM*
Cc1ccc(NC(=O)COCc2cc(-c3cccs3)on2)cc1Cl	.	.	-1%	4%
CC(Nc1ccc(N2CCOCC2)cc1)C(=O)N1c2ccccc2CC1C (configuration not stated)	-9%	-19%	?	79µM*
Cc1ccc(-n2nc(C)c(NC(=O)CCl)c2C)cc1	5%	.	-8%	50µM*
Cc1cc(C(=O)COC(=O)c2cccnc2Cl)c(C)n1CC1CCCO1 (configuration not stated)	25µM*	-24%	-23%	2%
Cc1ccc(CN2CCNC(=O)C2CC(=O)NCCCn2ncc3ccccc32)o1 (configuration not stated)	8%	0%	-2%	25µM*
CCOC(=O)c1c(S(=O)(=O)NCCCc2ccco2)c(C)n(C)c1C	-4%	1%	-9%	28µM*
CCOc1cc(/C=C2/N=C(C)C(C(=O)OC)=C2O)ccc1O	6%	-6%	-7%	-26%
Nc1c(O)ccc2c1C(=O)c1ccccc1C2=O	14µM*	?	?	-18%
NC(Cc1ccc(OC(F)F)cc1)C(=O)O (configuration not stated)	-5%	8%	6%	35µM*
O=C(N[C@@H]1N=C(c2ccccc2F)c2cccc3c2N(CC3)C1=O)c1cc2ccccc2[nH]1	.	.	2%	.
CCCn1c(SCC(=O)c2ccc3c(c2)NC(=O)CO3)nc2ccccc21	-6%	-2%	-12%	40µM*
Cc1ccc(C)c(N2CCN(C(=O)c3cc4c(=O)n(Cc5ccco5)ccc4nc3C)CC2)c1	.	.	-5%	40µM*
Cc1ccc2nc(-c3ccc(N)cc3)sc2c1	?	-3%	-2%	-3%
CCCNS(=O)(=O)c1ccc2nc(NC(=O)c3ccc(F)cc3)sc2c1	.	.	1µM*	-4%
Cc1ccsc1C(=O)Nc1ccc(C(=O)O)cc1	14µM*	?	-32%	-6%
N#CC(C#N)=C1C=CC=CN1/C(=C\c1ccco1)C(=O)c1ccc(Cl)cc1	-1%	-1%	?	1.4µM*
c1ccc(-c2noc(-c3ccc4c(c3)OCO4)n2)cc1	16µM*	5%	-15%	.
SMILES	LmPK inhibitor	RE007 growth inh	Tb PYK inh	Sm TGR inh
COc1ccc(C2C(=O)N(C3CCCCC3)CC(=O)N2Cc2ccco2)cc1 (configuration not stated)	4%	2%	2%	32µM*
CC[N+](CC)(CC)CCOc1ccc(/C=C/c2ccccc2)cc1	.	-15%	0%	?
Cc1cc(C(=O)Nc2nc3ccc(S(C)(=O)=O)cc3s2)c(C)o1	-27%	-20%	-22%	-7%
Cc1cc2ncn(-c3ncccc3[N+](=O)[O-])c2cc1C	-10%	-10%	0%	45µM*
O=C1/C(=C\c2ccco2)NC(=S)N1c1ccccc1	4%	-4%	-27%	-13%
Cc1ccc(C(=O)Nc2cccc3[nH]c(C(F)(F)F)nc23)cc1	-6%	6%	5%	0%
O=S(=O)(c1ccccc1)N1CCN(S(=O)(=O)c2ccc(F)cc2)CC1	6%	5%	1%	-21%
Cc1cc(=O)n(Cc2ccc(Br)cc2F)c2c1c(C)nn2-c1ccccc1	.	.	0%	13%
CCN(CC)C(=O)c1ccc2c(c1)C1C(Cl)C(Sc3ccccc3[N+](=O)[O-])CC1C(C(=O)O)N2 (configuration not stated)	?	-2%	-26%	3.2µM*
C=C1/C(=C\C=C2/CCC[C@@]3(C)[C@@H]([C@H](C)OCCC(C)(C)O)CC[C@@H]23)C[C@@H](O)C[C@@H]1O	.	.	3%	.
CC1=NN(c2ccccc2)C(=O)/C1=C/N(C)C	-10%	?	13%	-11%
COC(=O)c1nc(NC(=O)c2ccc(Br)cc2)n[nH]1	7%	10%	-13%	?
CC(=O)Nc1ccc(OC(C)=O)cc1	.	.	0%	.
CC(=O)c1cccc(NC(=S)NC2CC2)c1	-4%	26%	-5%	40µM*
Cc1ccc(C)c(N2CCN(C(=O)Cn3c(-c4cccs4)cc4ccccc43)CC2)c1	.	.	-9%	-2%
O=C(Cc1cccs1)NC1CC(=O)N(c2ccc(F)cc2)C1 (configuration not stated)	.	.	2%	2%
CCOC(=O)c1cccc(NC(=O)CCc2c(C)nn(-c3ccc(N4CCCCC4)nn3)c2C)c1	.	.	2%	-2%
CN(C)/N=C/C=C1\CCC/C(=C\c2ccc(F)c(F)c2)C1=O	1%	4%	2%	16µM*
C(=N\c1nc2ccccc2[nH]1)/c1cccs1	14µM*	-12%	-6%	1%
Cc1nn(Cc2ccc(Cl)cc2Cl)c(C)c1NC(=O)CCl	6%	16%	6%	40µM*
Cc1ccc(-c2csc(/C(C#N)=C(\O)CCl)n2)cc1	2%	0%	-14%	18µM*
COc1cccc(/C=N/Nc2nn3cnnc3c3ccccc23)c1O	1%	-1%	3%	-27%
O=C1C2ON(c3ccccc3)C(c3cccnc3)C2C(=O)N1Cc1ccccc1 (configuration not stated)	2%	-5%	3%	40µM*
NC(=O)N/N=C/C=C/c1ccccc1	-1%	7%	1%	.
COc1ccc(CCNC(=O)c2cc(-c3ccc(Cl)cc3)on2)cc1OC	.	.	0%	0%
CCCCN(C(=O)C1CCCC1)c1c(N)n(CC(C)C)c(=O)[nH]c1=O	.	-5%	-2%	32µM*
CCOc1ccccc1CN1CCc2nc(N3CCN(c4ccccc4F)CC3)ncc2C1	.	.	1%	7%
